In PubChem BioAssay (NCATS):
Inconclusive results are not listed. Calls of active or inactive are those of the source. Unless noted, calls follow the shape of the full dose curve.

Tested on: not listed separately
Assay: qHTS for Inhibitors of the Functional Ribonucleoprotein Complex (vRNP) of Lymphocytic Choriomeningitis Arenaviruses (LCMV): Viability assay - alamar blue signal for LCMV Primary Screen (AID 1347085; calls by dose curve; tested in HEK293 reporter line; also: nearly all actives have a fitted effect of over 80% in size)
Conditions: alamar blue viability counter-screen, LCMV vRNP screen cells; series mostly up to 57.5 µM; activity change, negative = lower viability: at the top concentration
% is scaled to controls: 0 for no effect and ±100 for the full control effect.

| Compound | activity change, negative = lower viability | Potency |
| --- | --- | --- |
| Cn1c(=O)c2c(ncn2CC(=O)O)n(C)c1=O | 8.45% (inactive) | – |
| CC1(C)O[C@@H]2C[C@H]3[C@@H]4CCC5=CC(=O)C=C[C@]5(C)[C@@H]4[C@@H](O)C[C@]3(C)[C@]2(C(=O)CO)O1 | 9.49% (inactive) | – |
| NC(=O)n1c(O)c(C(=O)c2cccs2)c2cc(Cl)ccc21 | 6.82% (inactive) | – |
| Cc1scc2c1N(C(=O)CN1CCN(C)CC1)c1ccccc1NC2=O | – | inactive |
| O=P(O)(O)C(O)(Cn1ccnc1)P(=O)(O)O | 13% [at 24.7 µM] (inactive) | – |
| Cc1ccc2ccc(Cl)cc2n1 | 11.2% (inactive) | – |
| CCC(=O)c1c(O)cc(O)cc1O | 18.4% (inactive) | – |
| CC(=O)OCC(=O)[C@@]1(O)[C@H](C)C[C@H]2[C@@H]3CCC4=CC(=O)C=C[C@]4(C)[C@@]3(F)[C@@H](O)C[C@@]21C | -4.42% (inactive) | – |
| CC(=O)c1ccc(O)c(C(N)=O)c1 | 5.46% (inactive) | – |
| CCOC(=O)C1=C(C)NC(C)=C(C(=O)OC)C1c1cccc([N+](=O)[O-])c1 (stereo not drawn) | – | inactive |
| COc1ccc(-c2cc(=O)c3c(O)cc(O[C@@H]4O[C@H](CO[C@@H]5O[C@@H](C)[C@H](O)[C@@H](O)[C@H]5O)[C@@H](O)[C@H](O)[C@H]4O)cc3o2)cc1O | 4.78% (inactive) | – |
| NC(Cc1ccc(Cl)cc1)C(=O)O (stereo not drawn) | – | inactive |
| Cc1cc(=O)oc2cc(O[C@@H]3SC[C@@H](O)[C@H](O)[C@H]3O)ccc12 | 2.81% (inactive) | – |
| CS(=O)(=O)c1ccc([C@@H](O)[C@@H](CF)NC(=O)C(Cl)Cl)cc1 | 5.32% (inactive) | – |
| CC(C)COC(=O)c1ccc(N)cc1 | -5.37% (inactive) | – |
| CCN(CC)C(C)CN1c2ccccc2Sc2ccccc21 (stereo not drawn) | – | inactive |
| CCOc1ncc(F)c(=O)[nH]1 | -2.12% (inactive) | – |
| Nc1cc(=O)[nH]c(N)n1 | – | inactive |
| CCNC(=O)/C=C/c1cccc(Br)c1 | -6.37% (inactive) | – |
| C=CCN1C[C@H](C(=O)N(CCCN(C)C)C(=O)NCC)C[C@@H]2c3cccc4[nH]cc(c34)C[C@H]21 | 5.32% (inactive) | – |

| Compound | activity change, negative = lower viability | Potency |
| --- | --- | --- |
| CC(C)(C)c1ccc(O)cc1 | 0.803% (inactive) | – |
| O=C(O)/C=C(\CC(=O)O)C(=O)O | 4.61% (inactive) | – |
| CN1CCN(c2c(F)cc3c(=O)c(C(=O)O)cn4c3c2SCC4)CC1 | 22.9% (inactive) | – |
| CC(C)NCC(O)c1cc(O)cc(O)c1 (stereo not drawn) | – | inactive |
| Cc1ccc(S(=O)(=O)NC(=O)NC2CCCCCCC2)cc1 | 6.76% (inactive) | – |
| CC(=O)Nc1ccc(OCC(O)CNC(C)C)cc1 (stereo not drawn) | 7.57% (inactive) | – |
| C#C[C@]1(O)CC[C@H]2[C@@H]3CCc4cc(OC5CCCC5)ccc4[C@H]3CC[C@@]21C | -19.6% (inactive) | – |
| NS(=O)(=O)c1cc(C(=O)O)cc(N2CCCC2)c1Oc1ccccc1 | 1.92% (inactive) | – |
| Cc1cnc(NS(=O)(=O)c2ccc(N)cc2)nc1 | -25.6% (inactive) | – |
| COCCOCC(OC)OC | 0.773% (inactive) | – |
| CC(C)=CCC/C(C)=C/CO | 10.5% (inactive) | – |
| O=C(O)c1cc(=O)c2c(OCC(O)COc3cccc4oc(C(=O)O)cc(=O)c34)cccc2o1 | – | inactive |
| NS(=O)(=O)c1ccc(NC(=O)CCC(=O)O)cc1 | -6.89% (inactive) | – |
| Nc1ccc(C(=O)OCC(O)CO)cc1 (stereo not drawn) | 3.31% (inactive) | – |
| Cc1cc(-n2nc3ccc(Cl)cc3n2)c(O)c(C(C)(C)C)c1 | -4.38% (inactive) | – |
| CN=C(N)NC(=O)Nc1c(C)cccc1C | 9.37% (inactive) | – |
| COc1c(N2C[C@@H]3CCCN[C@@H]3C2)c(F)cc2c(=O)c(C(=O)O)cn(C3CC3)c12 | 16.7% (inactive) | – |
| CC(O)C(=O)O (stereo not drawn) | 3.25% (inactive) | – |
| CCN1CCC[C@H]1CNC(=O)c1c(O)c(Cl)cc(Cl)c1OC | – | inactive |

Molecular target: Nucleoprotein (Lymphocytic choriomeningitis virus (strain Armstrong)) (UniProt P09992)
Assay: qHTS for Inhibitors of the Functional Ribonucleoprotein Complex (vRNP) of Lymphocytic Choriomeningitis Arenaviruses (LCMV): LCMV Primary Screen - GLuc reporter signal (AID 1347086); also: nearly all actives have a fitted effect of over 70% in size
Conditions: LCMV minigenome vRNP cell assay, Gaussia luciferase reporter; series mostly up to 57.5 µM; activity change, negative = inhibition: at the top concentration

Sequence of Nucleoprotein (Lymphocytic choriomeningitis virus (strain Armstrong)) (P09992 whole entry, looked up): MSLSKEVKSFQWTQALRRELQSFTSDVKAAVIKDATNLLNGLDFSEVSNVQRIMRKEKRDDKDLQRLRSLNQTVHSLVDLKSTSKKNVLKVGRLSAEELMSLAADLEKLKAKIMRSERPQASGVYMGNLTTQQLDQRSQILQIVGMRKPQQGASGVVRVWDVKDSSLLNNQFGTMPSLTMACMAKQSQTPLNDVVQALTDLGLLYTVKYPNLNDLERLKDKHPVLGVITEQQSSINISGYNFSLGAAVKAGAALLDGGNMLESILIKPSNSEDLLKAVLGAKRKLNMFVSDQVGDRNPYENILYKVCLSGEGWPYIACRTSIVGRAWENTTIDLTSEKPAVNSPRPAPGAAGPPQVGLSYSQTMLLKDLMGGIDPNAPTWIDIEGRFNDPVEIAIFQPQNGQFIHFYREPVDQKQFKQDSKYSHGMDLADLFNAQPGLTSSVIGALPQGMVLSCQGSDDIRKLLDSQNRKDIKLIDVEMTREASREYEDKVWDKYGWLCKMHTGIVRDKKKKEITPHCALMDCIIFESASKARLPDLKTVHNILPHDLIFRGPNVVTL

| Compound | activity change, negative = inhibition | Potency |
| --- | --- | --- |
| Cn1c(=O)c2c(ncn2CC(=O)O)n(C)c1=O | 13.2% (inactive) | – |
| CC1(C)O[C@@H]2C[C@H]3[C@@H]4CCC5=CC(=O)C=C[C@]5(C)[C@@H]4[C@@H](O)C[C@]3(C)[C@]2(C(=O)CO)O1 | 21.9% (inactive) | – |
| NC(=O)n1c(O)c(C(=O)c2cccs2)c2cc(Cl)ccc21 | 5.56% (inactive) | – |
| Cc1scc2c1N(C(=O)CN1CCN(C)CC1)c1ccccc1NC2=O | – | inactive |
| O=P(O)(O)C(O)(Cn1ccnc1)P(=O)(O)O | 19.2% [at 24.7 µM] (inactive) | – |
| Cc1ccc2ccc(Cl)cc2n1 | 18.1% (inactive) | – |
| CCC(=O)c1c(O)cc(O)cc1O | 1.12% (inactive) | – |
| CC(=O)OCC(=O)[C@@]1(O)[C@H](C)C[C@H]2[C@@H]3CCC4=CC(=O)C=C[C@]4(C)[C@@]3(F)[C@@H](O)C[C@@]21C | 22% (inactive) | – |
| CC(=O)c1ccc(O)c(C(N)=O)c1 | -1.38% (inactive) | – |
| CCOC(=O)C1=C(C)NC(C)=C(C(=O)OC)C1c1cccc([N+](=O)[O-])c1 (stereo not drawn) | – | inactive |
| COc1ccc(-c2cc(=O)c3c(O)cc(O[C@@H]4O[C@H](CO[C@@H]5O[C@@H](C)[C@H](O)[C@@H](O)[C@H]5O)[C@@H](O)[C@H](O)[C@H]4O)cc3o2)cc1O | 13.5% (inactive) | – |
| NC(Cc1ccc(Cl)cc1)C(=O)O (stereo not drawn) | – | inactive |
| Cc1cc(=O)oc2cc(O[C@@H]3SC[C@@H](O)[C@H](O)[C@H]3O)ccc12 | 16.8% (inactive) | – |
| CS(=O)(=O)c1ccc([C@@H](O)[C@@H](CF)NC(=O)C(Cl)Cl)cc1 | -21.1% (inactive) | – |
| CC(C)COC(=O)c1ccc(N)cc1 | 6.76% (inactive) | – |
| CCN(CC)C(C)CN1c2ccccc2Sc2ccccc21 (stereo not drawn) | – | inactive |
| CCOc1ncc(F)c(=O)[nH]1 | -12.3% (inactive) | – |
| Nc1cc(=O)[nH]c(N)n1 | – | inactive |
| CCNC(=O)/C=C/c1cccc(Br)c1 | 9.05% (inactive) | – |
| C=CCN1C[C@H](C(=O)N(CCCN(C)C)C(=O)NCC)C[C@@H]2c3cccc4[nH]cc(c34)C[C@H]21 | 9.71% (inactive) | – |

| Compound | activity change, negative = inhibition | Potency |
| --- | --- | --- |
| CC(C)(C)c1ccc(O)cc1 | 14.3% (inactive) | – |
| O=C(O)/C=C(\CC(=O)O)C(=O)O | 23.5% (inactive) | – |
| CN1CCN(c2c(F)cc3c(=O)c(C(=O)O)cn4c3c2SCC4)CC1 | -3.15% (inactive) | – |
| CC(C)NCC(O)c1cc(O)cc(O)c1 (stereo not drawn) | – | inactive |
| Cc1ccc(S(=O)(=O)NC(=O)NC2CCCCCCC2)cc1 | 35.8% (inactive) | – |
| CC(=O)Nc1ccc(OCC(O)CNC(C)C)cc1 (stereo not drawn) | 9.39% (inactive) | – |
| C#C[C@]1(O)CC[C@H]2[C@@H]3CCc4cc(OC5CCCC5)ccc4[C@H]3CC[C@@]21C | -6.9% (inactive) | – |
| NS(=O)(=O)c1cc(C(=O)O)cc(N2CCCC2)c1Oc1ccccc1 | 4.8% (inactive) | – |
| Cc1cnc(NS(=O)(=O)c2ccc(N)cc2)nc1 | -18.1% (inactive) | – |
| COCCOCC(OC)OC | -2.38% (inactive) | – |
| CC(C)=CCC/C(C)=C/CO | -1.76% (inactive) | – |
| O=C(O)c1cc(=O)c2c(OCC(O)COc3cccc4oc(C(=O)O)cc(=O)c34)cccc2o1 | – | inactive |
| NS(=O)(=O)c1ccc(NC(=O)CCC(=O)O)cc1 | 15.8% (inactive) | – |
| Nc1ccc(C(=O)OCC(O)CO)cc1 (stereo not drawn) | -2.96% (inactive) | – |
| Cc1cc(-n2nc3ccc(Cl)cc3n2)c(O)c(C(C)(C)C)c1 | 0.239% (inactive) | – |
| CN=C(N)NC(=O)Nc1c(C)cccc1C | -2.71% (inactive) | – |
| COc1c(N2C[C@@H]3CCCN[C@@H]3C2)c(F)cc2c(=O)c(C(=O)O)cn(C3CC3)c12 | 14.7% (inactive) | – |
| CC(O)C(=O)O (stereo not drawn) | -5.46% (inactive) | – |
| CCN1CCC[C@H]1CNC(=O)c1c(O)c(Cl)cc(Cl)c1OC | – | inactive |
